# The supplement of paper PMC9262897, “Low-cost anti-mycobacterial drug discovery using engineered E. coli” (Nature Communications, 2022)
# Where a name gives a salt, the structure may show the parent alone. ± gives the standard deviation of the averaged measurements.
# Legend:
# Experiment in all cases: growth (OD600 after 10 h); higher = more growth (less inhibition)
# [1] = system: E. coli TESEC Alr+ wild-type control; conditions: compound 0.1 mM; raw OD600 reference: median of DMSO wells 0.241, cell-free background 0.041
# Description: (§1)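 TESEC Mtb Alr E. coli, or the Alr+ wild-type control, in 384-well plates with Prestwick library compounds at 0.1 mM and 1% DMSO, across arabinose induction levels of 1E3 to 1E7 nM. Growth is read as OD600 after 10 h at 37 °C in triplicate biological replicates.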
# E. coli TESEC Mtb Alr [2] = conditions: compound 0.1 mM
# Description: as §1
# E. coli TESEC Mtb Asd = conditions: compound 0.1 mM
# Description: (§2)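 TESEC E. coli strains in which the native enzyme is deleted and replaced by arabinose-inducible Mtb Asd, DapB, CysH or TrpD, each grown in its selective medium. Strains were screened against the Prestwick library at 0.1 mM and 1% DMSO in 384-well format at low and high arabinose induction. Growth is read as OD600 after 10 h in triplicate.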
# E. coli TESEC Mtb DapB = conditions: compound 0.1 mM
# Description: as §2
# [3] = system: E. coli TESEC Alr+ wild-type control; conditions: compound 0.1 mM; raw OD600 reference: median of DMSO wells 0.49, cell-free background 0.052
# Description: (§3)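 TESEC Mtb Alr E. coli (ΔaraC ΔtolC ΔentC Δalr ΔdadX, arabinose-inducible Mtb Alr) or the Alr+ wild-type control strain, grown in defined M9-fructose medium without D-alanine in 96-well plates with Prestwick library compounds at 0.1 mM and 1% DMSO. Low Alr induction is 0.1 µM arabinose and high induction is 10 mM arabinose.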
# E. coli TESEC Mtb Alr [4] = conditions: compound 0.1 mM; remark: listed apart in the source
# Description: as §3
# [5] = arabinose 1000 nM, raw OD600 reference: median of DMSO wells 0.294, cell-free background 0.041
# [6] = arabinose 10000 nM, raw OD600 reference: median of DMSO wells 0.264, cell-free background 0.041
# [7] = arabinose 100000 nM, raw OD600 reference: median of DMSO wells 0.201, cell-free background 0.041
# [8] = arabinose 1000000 nM, raw OD600 reference: median of DMSO wells 0.193, cell-free background 0.041
# [9] = arabinose 10000000 nM, raw OD600 reference: median of DMSO wells 0.146, cell-free background 0.041
# [10] = arabinose induction (level): High, raw OD600 reference: median of DMSO wells 0.331, cell-free background 0.041
# [11] = arabinose induction (level): Low, raw OD600 reference: median of DMSO wells 0.417, cell-free background 0.041
# [12] = arabinose induction (level): High, raw OD600 reference: median of DMSO wells […], cell-free background 0.041
# [13] = arabinose induction (level): Low, raw OD600 reference: median of DMSO wells 0.227, cell-free background 0.041
# [14] = arabinose 100 nM, raw OD600 reference: median of DMSO wells 0.413, cell-free background 0.052
# [15] = arabinose 10000000 nM, raw OD600 reference: median of DMSO wells […], cell-free background 0.052
Structure (SMILES),growth [1],growth (E. coli TESEC Mtb Alr [2]; [5]),growth (E. coli TESEC Mtb Alr [2]; [6]),growth (E. coli TESEC Mtb Alr [2]; [7]),growth (E. coli TESEC Mtb Alr [2]; [8]),growth (E. coli TESEC Mtb Alr [2]; [9]),growth (E. coli TESEC Mtb Asd; [10]),growth (E. coli TESEC Mtb Asd; [11]),growth (E. coli TESEC Mtb DapB; [12]),growth (E. coli TESEC Mtb DapB; [13]),growth [3],growth (E. coli TESEC Mtb Alr [4]; [14]),growth (E. coli TESEC Mtb Alr [4]; [15])
O=C(Nc1ccc([N+](=O)[O-])cc1Cl)c1cc(Cl)ccc1O [Niclosamide],0.0431 ± 0.00067,0.0406 ± 0.001,0.0492 ± 0.0021,0.0408 ± 0.0001,0.03973 ± 0.00035,0.0404 ± 0.00042,0.0715 ± 0.017,0.225 ± 0.037,0.174 ± 0.012,0.193 ± 0.043,0.053 ± 0.003,0.0618 ± 0.0064,0.0616 ± 0.00076
C1N2CN3CN1CN(C2)C3 [Methenamine],0.245 ± 0.011,0.287 ± 0.0055,0.275 ± 0.0029,0.198 ± 0.025,0.226 ± 0.0064,0.14 ± 0.0044,0.345 ± 0.048,0.33 ± 0.051,0.204 ± 0.0098,0.218 ± 0.035,0.59 ± 0.14,0.41 ± 0.01,0.376 ± 0.0071
CC(=C(CCO)SSCC1CCCO1)N(C=O)Cc1cnc(C)nc1N (stereo in doubt) [Fursultiamine Hydrochloride],0.245 ± 0.0085,0.313 ± 0.0078,0.282 ± 0.0063,0.208 ± 0.023,0.22 ± 0.0094,0.132 ± 0.0026,0.215 ± 0.0087,0.275 ± 0.052,0.195 ± 0.024,0.247 ± 0.012,0.583 ± 0.044,0.399 ± 0.013,0.323 ± 0.019
CCCCC1(COC(=O)CCC(=O)O)C(=O)N(c2ccccc2)N(c2ccccc2)C1=O [Suxibuzone],0.203 ± 0.0032,0.291 ± 0.013,0.244 ± 0.0044,0.192 ± 0.019,0.188 ± 0.0095,0.1314 ± 0.001,0.305 ± 0.052,0.427 ± 0.026,0.1763 ± 0.0008,0.204 ± 0.009,0.521 ± 0.1,0.401 ± 0.0076,0.341 ± 0.0062
Cc1cc(-n2c(=O)[nH]c(=O)n(C)c2=O)ccc1Oc1ccc(SC(F)(F)F)cc1 [Toltrazuril],0.0494 ± 0.013,0.0602 ± 0.032,0.0431 ± 0.006,0.0449 ± 0.0059,0.0576 ± 0.031,0.0455 ± 0.0035,0.0752 ± 0.012,0.203 ± 0.057,0.227 ± 0.017,0.254 ± 0.016,0.137 ± 0.043,0.0828 ± 0.028,0.0543 ± 0.0016
O=c1[nH]cc(F)c(=O)[nH]1 [5-fluorouracil],0.122 ± 0.0069,0.155 ± 0.012,0.148 ± 0.0051,0.0825 ± 0.0014,0.0827 ± 0.0053,0.08963 ± 0.00055,0.193 ± 0.013,0.238 ± 0.015,0.151 ± 0.011,0.142 ± 0.013,0.556 ± 0.066,0.359 ± 0.041,0.134 ± 0.013
CN(C)CCCN1c2ccccc2CCc2ccccc21 [Imipramine hydrochloride],0.189 ± 0.019,0.242 ± 0.018,0.285 ± 0.013,0.212 ± 0.014,0.133 ± 0.0058,0.175 ± 0.011,0.164 ± 0.026,0.363 ± 0.063,0.194 ± 0.016,0.243 ± 0.071,0.452 ± 0.015,0.408 ± 0.0092,0.21 ± 0.11
C#C[C@]1(O)CC[C@H]2[C@@H]3CCC4=CC(=O)CC[C@@H]4[C@H]3CC[C@@]21CC [Norgestrel-(-)-D],0.225 ± 0.017,0.271 ± 0.0042,0.2581 ± 0.0012,0.193 ± 0.014,0.179 ± 0.0092,0.145 ± 0.007,0.374 ± 0.051,0.429 ± 0.018,0.191 ± 0.0085,0.234 ± 0.04,0.517 ± 0.04,0.413 ± 0.018,0.331 ± 0.039
COC(=O)C1=C(C)NC(C)=C(C(=O)OC(C)C)C1c1cccc2nonc12 (stereo unspecified) [Isradipine],0.149 ± 0.0056,0.206 ± 0.0037,0.254 ± 0.015,0.164 ± 0.0057,0.0817 ± 0.0022,0.154 ± 0.0037,0.166 ± 0.018,0.259 ± 0.041,0.19 ± 0.019,0.21 ± 0.011,0.379 ± 0.0051,0.394 ± 0.01,0.167 ± 0.038
Nc1nc(=O)n([C@@H]2CS[C@H](CO)O2)cc1F [(-)-Emtricitabine],0.238 ± 0.0098,0.285 ± 0.0065,0.248 ± 0.0044,0.254 ± 0.061,0.172 ± 0.0027,0.147 ± 0.005,0.291 ± 0.092,0.419 ± 0.09,0.192 ± 0.024,0.218 ± 0.011,0.572 ± 0.0088,0.412 ± 0.0087,0.337 ± 0.012
NC[C@@H]1O[C@H](O[C@H]2[C@@H](O)[C@H](O[C@@H]3[C@@H](O)[C@H](N)C[C@H](N)[C@H]3O[C@H]3O[C@H](CO)[C@@H](O)[C@H](O)[C@H]3N)O[C@@H]2CO)[C@H](N)[C@@H](O)[C@@H]1O [Paromomycin sulfate],0.251 ± 0.0064,0.327 ± 0.0078,0.275 ± 0.0073,0.19 ± 0.0041,0.19 ± 0.013,0.163 ± 0.0039,0.496 ± 0.0058,0.447 ± 0.027,0.195 ± 0.0097,0.26 ± 0.034,0.535 ± 0.089,0.405 ± 0.014,0.333 ± 0.0043
C[C@]12CC[C@@H]3c4ccc(O)cc4CC[C@H]3[C@@H]1C[C@@H](O)[C@@H]2O [Estriol],0.152 ± 0.0072,0.218 ± 0.018,0.277 ± 0.015,0.148 ± 0.0042,0.135 ± 0.0069,0.143 ± 0.0047,0.221 ± 0.043,0.264 ± 0.034,0.183 ± 0.008,0.203 ± 0.033,0.474 ± 0.021,0.432 ± 0.0087,0.258 ± 0.013
Cc1c(Nc2ncccc2C(=O)O)cccc1C(F)(F)F [Flunixin meglumine],0.146 ± 0.0033,0.084 ± 0.007,0.0857 ± 0.0019,0.163 ± 0.005,0.082 ± 0.0026,0.127 ± 0.0028,0.157 ± 0.0086,0.125 ± 0.0096,0.178 ± 0.0075,0.187 ± 0.01,0.373 ± 0.034,0.277 ± 0.026,0.146 ± 0.021
CC(=O)OC(C)C[N+](C)(C)C (stereo unspecified) [Methacholine chloride],0.238 ± 0.0071,0.282 ± 0.0064,0.269 ± 0.0094,0.171 ± 0.011,0.187 ± 0.0089,0.134 ± 0.0072,0.361 ± 0.092,0.428 ± 0.025,0.2263 ± 0.0013,0.243 ± 0.023,0.466 ± 0.066,0.413 ± 0.021,0.361 ± 0.015
Cc1ccc2c(c1)c1c3n2CCNC3CCC1 (stereo unspecified) [Pirlindole mesylate],0.215 ± 0.0049,0.252 ± 0.0064,0.262 ± 0.0058,0.182 ± 0.022,0.148 ± 0.003,0.165 ± 0.011,0.177 ± 0.0082,0.259 ± 0.028,0.18 ± 0.0019,0.201 ± 0.024,0.485 ± 0.052,0.397 ± 0.0065,0.351 ± 0.011
CCOC(=O)c1ccc(OC(=O)CCCCCNC(=N)N)cc1 [Gabexate mesilate],0.15 ± 0.014,0.179 ± 0.0036,0.158 ± 0.0034,0.109 ± 0.0039,0.0891 ± 0.0033,0.14 ± 0.0019,0.135 ± 0.015,0.147 ± 0.017,0.177 ± 0.0061,0.16 ± 0.011,0.495 ± 0.029,0.396 ± 0.013,0.123 ± 0.0081
O=C(O)CNC(=O)C(CS)Cc1ccccc1 (stereo unspecified) [Thiorphan],0.26 ± 0.0069,0.305 ± 0.013,0.2568 ± 0.0017,0.252 ± 0.037,0.172 ± 0.003,0.167 ± 0.0089,0.3 ± 0.069,0.382 ± 0.034,0.202 ± 0.019,0.236 ± 0.019,0.475 ± 0.036,0.409 ± 0.0074,0.348 ± 0.021
